Results with a measured potency or affinity are listed apart.
How the values were obtained:
Klebsiella pneumoniae = settings: Concentration 32 ug.mL-1;; ASSAY_TEST Inhibition of Bacterial Growth; detection method Absorption (OD600); MEDIA CAMHB; plate type 384well; NBS; CORNING #3640; time 18 hr
Candida albicans = settings: Concentration 32 ug.mL-1; ASSAY_TEST Inhibition of Fungal Growth; detection method Absorption (OD530)
Cryptococcus neoformans = settings: Concentration 32 ug.mL-1; ASSAY_TEST Inhibition of Fungal Growth; detection method Resazurin; Absorption (OD600-OD570); plate type 384well; NBS; CORNING #3640

| SMILES | Inhibition (Klebsiella pneumoniae) [%] | Inhibition (Candida albicans) [%] | Inhibition (Cryptococcus neoformans) [%] |
| --- | --- | --- | --- |
| COc1cc(NC(=O)C(C)Sc2nnc3c(=O)n(-c4cccc(OC)c4)ccn23)cc(OC)c1 (centres undefined) | 2.2 | -0.84 | -10.32 |
| CCC(Sc1nnc2c(=O)n(-c3ccc(F)cc3)ccn12)C(=O)Nc1cc(OC)cc(OC)c1 (centres undefined) | 12.14 | -0.61 | -13.06 |
| CCOc1ccccc1NC(=O)Cn1nc2c(Sc3cccc(C)c3)nccn2c1=O | 9.01 | 0.35 | -13.32 |
| Cc1ccc(Cn2nc3c(=O)n(-c4ccc(C)c(C)c4)ccn3c2=O)cc1 | 14.01 | 3.7 | -17.46 |
| COc1ccc(-c2cc3c4nn(CC(=O)Nc5ccc(C)cc5)c(=O)n4ccn3n2)cc1 | 7.98 | 8.11 | -26.93 |
| Cc1cc2nn(CC(=O)Nc3cc(F)cc(F)c3)c(=O)n2c(Nc2ccccc2C)n1 | 6.94 | 0.1 | -12.73 |
| Cc1ccc(CN(c2ccc(C(C)C)cc2)S(=O)(=O)c2cccn3cnnc23)cc1 | 23.96 | 3.57 | -16.89 |
| COc1ccc(-c2cc3c4nn(CC(=O)Nc5ccccc5Cl)c(=O)n4ccn3n2)cc1 | 4.39 | 6.88 | -15.65 |
| Cc1nnc2c(SCC(=O)Nc3cccc(Br)c3)nc3ccccc3n12 | 10.33 | 5.04 | -3.71 |
| O=C(CSc1nc2ccccc2n2cnnc12)NCc1ccccc1Cl | 2.85 | 0.3 | -14.6 |
| COc1ccc(-c2cc3c4nn(CC(=O)Nc5ccc(OC)cc5OC)c(=O)n4ccn3n2)cc1 | 12.55 | 0.69 | -8.54 |
| COc1ccc(Cl)cc1NC(=O)CSc1nnc2c(=O)n(-c3ccc(C)c(C)c3)ccn12 | 15.8 | 0.63 | -9.59 |
| Cc1cc2nn(CC(=O)N3CCOCC3)c(=O)n2c(Nc2ccc(C)c(F)c2)n1 | 15.3 | 1.38 | -5.57 |
| COc1ccc(C)cc1NC(=O)Cn1nc2c3cc(-c4ccc(Cl)cc4)nn3ccn2c1=O | 15.75 | -1.06 | -27.09 |
| N#Cc1ccc(NC(=O)Cn2nc3c(SC4CCCCC4)nccn3c2=O)cc1 | 10.51 | 3.23 | -20.35 |
| COc1ccc(OC)c(NC(=O)Cn2nc3c(Sc4ccccc4)nc4ccccc4n3c2=O)c1 | 8.31 | 2.83 | -24.8 |
| COc1ccc(-c2cc3c4nnc(CCC(=O)NCCc5ccccc5)n4ccn3n2)cc1 | 3.81 | 3.45 | -16.37 |
| COc1ccc(NC(=O)Cn2nc3c(Sc4ccccc4)nccn3c2=O)cc1Cl | -2.59 | 0.73 | 2.33 |
| CC(C)c1nnc2c(SCC(=O)Nc3ccc(Cl)cc3C(F)(F)F)nc3ccccc3n12 | 1.04 | 3.28 | -8.02 |
| CCN(CCCNC(=O)CCc1nnc2ccc(-c3ccccc3)nn12)c1ccccc1 | 9.95 | 3.75 | -0.38 |
| Cc1ccc(-n2ccn3c(=O)n(Cc4cccc(Cl)c4)nc3c2=O)cc1C | 2.85 | 1.08 | -13.91 |
| COc1cccc(-n2ccn3c(SCc4cccc(C(F)(F)F)c4)nnc3c2=O)c1 | -17.2 | 12.49 | -6.54 |
| Cc1nnc2c(S(=O)(=O)N(Cc3ccccc3F)c3ccc(C(C)C)cc3)cccn12 | 0.43 | 0.44 | -4.75 |
| Cc1cc2nn(CC(=O)Nc3cc(F)ccc3C)c(=O)n2c(Nc2ccc(F)c(C)c2)n1 | 15.58 | 4.23 | -9.62 |
| O=S(=O)(c1ccc2nncn2c1)N(Cc1cc(F)cc(F)c1)c1ccccc1 | -3.49 | -0.85 | -9.11 |
| O=C(Cn1nc2c3c4c(sc3ncn2c1=O)CCCC4)Nc1ccc2c(c1)OCO2 | 4.23 | 4.71 | -14.52 |
| Cc1ccc(-c2nnc3c(=O)n(CC(=O)Nc4cc(C)cc(C)c4)c4ccccc4n23)cc1 | 11.28 | -1.05 | -21.63 |
| CC(=O)c1ccc(NC(=O)Cn2nc3c4cc(-c5ccc(Cl)cc5)nn4ccn3c2=O)cc1 | 16.61 | 29.09 | -18.84 |
